The full data set covers some 7,900 targets. This sample favours those with a hit. About 0.6% of all pairs of compound and target were hits. A number with no mark means an inactive call.

Sequence of UniProt P04183 (P04183 whole entry, looked up): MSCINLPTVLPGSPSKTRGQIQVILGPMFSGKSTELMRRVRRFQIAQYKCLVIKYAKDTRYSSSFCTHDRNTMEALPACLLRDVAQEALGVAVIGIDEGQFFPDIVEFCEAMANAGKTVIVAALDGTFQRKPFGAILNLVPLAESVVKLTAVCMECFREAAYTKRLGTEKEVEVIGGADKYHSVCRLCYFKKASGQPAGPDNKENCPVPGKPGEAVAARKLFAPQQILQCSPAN
Sequence of UniProt Q8NBW4 (Q8NBW4 whole entry, looked up): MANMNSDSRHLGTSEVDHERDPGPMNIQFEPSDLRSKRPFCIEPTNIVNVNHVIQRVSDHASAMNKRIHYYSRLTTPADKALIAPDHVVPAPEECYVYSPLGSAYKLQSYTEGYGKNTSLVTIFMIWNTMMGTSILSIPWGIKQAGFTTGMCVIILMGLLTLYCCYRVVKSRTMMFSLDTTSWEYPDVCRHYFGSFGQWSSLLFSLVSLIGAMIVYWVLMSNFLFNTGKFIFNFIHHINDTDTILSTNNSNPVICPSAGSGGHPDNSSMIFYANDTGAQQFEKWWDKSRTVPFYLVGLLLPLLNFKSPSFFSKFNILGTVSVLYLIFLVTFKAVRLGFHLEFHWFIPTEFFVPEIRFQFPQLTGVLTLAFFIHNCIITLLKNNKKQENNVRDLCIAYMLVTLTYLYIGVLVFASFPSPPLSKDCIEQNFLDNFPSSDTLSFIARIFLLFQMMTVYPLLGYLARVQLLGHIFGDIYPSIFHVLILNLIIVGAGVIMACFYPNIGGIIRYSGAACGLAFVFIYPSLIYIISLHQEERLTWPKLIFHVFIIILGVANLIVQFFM
Sequence of UniProt Q8IY18 (Q8IY18 whole entry, looked up): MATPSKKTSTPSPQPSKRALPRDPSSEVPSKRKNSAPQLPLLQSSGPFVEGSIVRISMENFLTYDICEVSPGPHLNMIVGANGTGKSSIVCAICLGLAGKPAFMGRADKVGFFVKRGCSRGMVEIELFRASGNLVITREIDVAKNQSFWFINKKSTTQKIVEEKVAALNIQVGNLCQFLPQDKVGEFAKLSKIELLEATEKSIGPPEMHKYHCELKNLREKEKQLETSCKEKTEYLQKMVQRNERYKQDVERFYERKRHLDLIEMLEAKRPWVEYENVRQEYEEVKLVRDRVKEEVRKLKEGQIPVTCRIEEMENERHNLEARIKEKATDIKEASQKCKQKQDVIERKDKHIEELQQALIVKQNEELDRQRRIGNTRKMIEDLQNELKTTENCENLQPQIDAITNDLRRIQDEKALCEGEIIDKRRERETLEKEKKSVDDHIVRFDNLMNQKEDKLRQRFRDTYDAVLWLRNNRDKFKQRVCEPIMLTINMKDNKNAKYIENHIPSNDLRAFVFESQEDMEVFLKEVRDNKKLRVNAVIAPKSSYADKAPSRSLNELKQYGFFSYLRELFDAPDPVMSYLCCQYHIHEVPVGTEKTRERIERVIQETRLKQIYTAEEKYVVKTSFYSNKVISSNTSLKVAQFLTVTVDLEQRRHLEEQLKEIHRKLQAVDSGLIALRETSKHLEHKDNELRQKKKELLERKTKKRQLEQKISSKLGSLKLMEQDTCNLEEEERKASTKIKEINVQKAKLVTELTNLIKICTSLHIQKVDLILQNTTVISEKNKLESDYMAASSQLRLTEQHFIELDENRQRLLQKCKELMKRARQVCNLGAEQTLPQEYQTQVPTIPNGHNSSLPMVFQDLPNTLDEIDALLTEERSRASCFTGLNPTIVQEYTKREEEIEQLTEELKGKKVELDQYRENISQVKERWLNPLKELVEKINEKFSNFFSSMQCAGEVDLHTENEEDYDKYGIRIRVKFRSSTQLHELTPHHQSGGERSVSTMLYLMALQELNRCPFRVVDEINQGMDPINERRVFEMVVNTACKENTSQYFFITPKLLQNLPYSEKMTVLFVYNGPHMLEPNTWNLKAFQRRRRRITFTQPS
Sequence of UniProt P51692 (P51692 whole entry, looked up): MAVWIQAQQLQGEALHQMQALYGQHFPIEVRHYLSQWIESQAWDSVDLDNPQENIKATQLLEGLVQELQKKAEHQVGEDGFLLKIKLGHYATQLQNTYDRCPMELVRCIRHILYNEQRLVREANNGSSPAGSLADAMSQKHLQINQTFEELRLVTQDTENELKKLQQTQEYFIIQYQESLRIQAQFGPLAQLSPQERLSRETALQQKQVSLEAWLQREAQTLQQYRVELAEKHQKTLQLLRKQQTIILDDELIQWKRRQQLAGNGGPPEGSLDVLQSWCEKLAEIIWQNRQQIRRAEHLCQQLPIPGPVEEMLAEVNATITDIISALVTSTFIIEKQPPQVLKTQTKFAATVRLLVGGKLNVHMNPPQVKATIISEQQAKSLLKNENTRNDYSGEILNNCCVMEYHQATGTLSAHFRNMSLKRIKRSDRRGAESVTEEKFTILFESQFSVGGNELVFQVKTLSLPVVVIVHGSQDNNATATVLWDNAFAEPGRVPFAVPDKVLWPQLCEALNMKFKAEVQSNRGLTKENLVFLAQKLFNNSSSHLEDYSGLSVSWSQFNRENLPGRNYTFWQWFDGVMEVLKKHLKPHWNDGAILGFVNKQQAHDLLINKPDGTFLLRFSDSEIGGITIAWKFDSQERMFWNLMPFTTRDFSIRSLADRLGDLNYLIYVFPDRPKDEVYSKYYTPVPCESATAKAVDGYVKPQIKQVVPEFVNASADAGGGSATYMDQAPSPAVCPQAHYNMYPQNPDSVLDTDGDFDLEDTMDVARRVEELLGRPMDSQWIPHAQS
Sequence of UniProt Q9Y5X3 (Q9Y5X3 whole entry, looked up): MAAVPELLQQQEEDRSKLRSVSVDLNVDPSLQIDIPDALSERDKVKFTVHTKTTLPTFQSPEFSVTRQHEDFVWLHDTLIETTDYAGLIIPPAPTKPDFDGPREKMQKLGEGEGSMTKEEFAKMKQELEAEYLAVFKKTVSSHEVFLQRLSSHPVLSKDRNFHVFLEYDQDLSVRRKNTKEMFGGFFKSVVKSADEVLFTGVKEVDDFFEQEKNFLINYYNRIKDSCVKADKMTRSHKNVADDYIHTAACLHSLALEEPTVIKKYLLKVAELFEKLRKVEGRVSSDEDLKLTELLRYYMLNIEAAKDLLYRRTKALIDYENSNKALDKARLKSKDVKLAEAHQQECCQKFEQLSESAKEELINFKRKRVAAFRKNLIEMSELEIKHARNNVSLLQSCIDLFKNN
Sequence of UniProt Q9H4L7 (Q9H4L7 whole entry, looked up): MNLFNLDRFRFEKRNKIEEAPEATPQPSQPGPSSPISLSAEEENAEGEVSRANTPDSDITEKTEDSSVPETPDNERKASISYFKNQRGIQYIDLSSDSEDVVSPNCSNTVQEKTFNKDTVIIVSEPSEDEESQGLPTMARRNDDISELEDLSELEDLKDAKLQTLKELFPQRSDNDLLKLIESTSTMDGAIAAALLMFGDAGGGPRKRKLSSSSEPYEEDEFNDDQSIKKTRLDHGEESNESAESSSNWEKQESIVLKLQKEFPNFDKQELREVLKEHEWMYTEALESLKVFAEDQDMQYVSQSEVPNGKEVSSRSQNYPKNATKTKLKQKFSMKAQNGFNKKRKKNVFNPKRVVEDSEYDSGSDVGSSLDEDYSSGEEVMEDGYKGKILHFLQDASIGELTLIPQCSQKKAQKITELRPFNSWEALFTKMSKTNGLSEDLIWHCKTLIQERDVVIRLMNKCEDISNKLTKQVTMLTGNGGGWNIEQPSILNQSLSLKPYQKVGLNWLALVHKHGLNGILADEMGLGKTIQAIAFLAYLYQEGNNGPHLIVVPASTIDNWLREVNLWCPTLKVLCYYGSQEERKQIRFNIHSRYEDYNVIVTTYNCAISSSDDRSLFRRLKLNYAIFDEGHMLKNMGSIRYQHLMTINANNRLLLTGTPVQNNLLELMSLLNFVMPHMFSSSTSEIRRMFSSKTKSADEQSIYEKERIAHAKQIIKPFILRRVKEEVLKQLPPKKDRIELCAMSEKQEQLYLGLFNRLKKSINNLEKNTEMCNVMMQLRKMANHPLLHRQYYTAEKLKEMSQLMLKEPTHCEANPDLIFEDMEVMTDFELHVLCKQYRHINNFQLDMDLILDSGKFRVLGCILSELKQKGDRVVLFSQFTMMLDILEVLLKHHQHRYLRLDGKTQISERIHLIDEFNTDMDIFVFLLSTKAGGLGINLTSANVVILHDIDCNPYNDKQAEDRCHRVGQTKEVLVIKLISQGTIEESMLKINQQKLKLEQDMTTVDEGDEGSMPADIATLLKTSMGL
Sequence of UniProt P84103 (P84103 whole entry, looked up): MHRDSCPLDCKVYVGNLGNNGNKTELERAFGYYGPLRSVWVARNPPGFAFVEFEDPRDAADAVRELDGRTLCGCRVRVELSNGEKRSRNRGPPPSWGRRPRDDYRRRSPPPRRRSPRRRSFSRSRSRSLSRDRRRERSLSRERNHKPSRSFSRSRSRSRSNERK
Sequence of UniProt O43615 (O43615 whole entry, looked up): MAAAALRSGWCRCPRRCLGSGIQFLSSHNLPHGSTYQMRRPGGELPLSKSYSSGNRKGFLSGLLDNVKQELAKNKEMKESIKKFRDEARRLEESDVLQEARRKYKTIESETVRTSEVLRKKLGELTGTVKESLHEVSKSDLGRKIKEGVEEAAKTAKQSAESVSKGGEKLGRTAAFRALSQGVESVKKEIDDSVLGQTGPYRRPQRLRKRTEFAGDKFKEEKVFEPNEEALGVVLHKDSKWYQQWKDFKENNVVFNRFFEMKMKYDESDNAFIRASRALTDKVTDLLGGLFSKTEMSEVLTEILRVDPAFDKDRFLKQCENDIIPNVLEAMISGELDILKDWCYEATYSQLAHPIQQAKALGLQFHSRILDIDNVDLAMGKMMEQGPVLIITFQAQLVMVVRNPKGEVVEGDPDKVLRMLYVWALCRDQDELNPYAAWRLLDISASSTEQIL
Sequence of UniProt Q15005 (Q15005 whole entry, looked up): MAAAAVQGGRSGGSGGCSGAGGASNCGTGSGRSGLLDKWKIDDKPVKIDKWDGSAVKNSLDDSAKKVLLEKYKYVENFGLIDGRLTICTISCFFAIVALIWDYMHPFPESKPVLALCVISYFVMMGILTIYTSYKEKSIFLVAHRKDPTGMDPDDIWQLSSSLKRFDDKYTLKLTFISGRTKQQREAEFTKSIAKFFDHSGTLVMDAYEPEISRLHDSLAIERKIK

Compound in the experiment: Cc1nc(Nc2n[nH]c3c2CN(C(=O)N[C@H](CN(C)C)c2ccccc2)C3(C)C)c2sccc2n1
Description: log2 fold change, soluble protein after heating vs DMSO (PISA); higher = thermal stabilisation; K562 cells, 10 uM, 30 min; active = over 0.2 and 3.5 SD of the protein, either way, in both replicates (recomputed). The method, boiled down:
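For each measurement, 10 μM compound was applied for 30 min to K562 cells at 2×10^6 cells/mL. Aliquots were heated for 3 min across 48°C-58°C, pooled, and extracted in PBS with 0.5% NP-40 at 4°C; the supernatant after 21,000xg for 90 min was soluble protein. This was quantified by TMTpro 16plex LC-MS/MS with channel sums equalised, and thermal stability was reported relative to control samples from duplicates, on a log2 fold-change scale.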
As to STAT5B (UniProt P51692), the log2 fold change is -0.432.
Take STAT3 (UniProt P40763): the log2 fold change is -0.216.
For the target STAM2 (UniProt O75886), the log2 fold change is -0.077.
To TIAL1 isoform 2 (UniProt Q01085) belongs 0.036; to SLC38A9 (UniProt Q8NBW4), 0.05.
In the case of STAT5A (UniProt P42229), the log2 fold change is -0.338 (active).
Turning to SNX5 (UniProt Q9Y5X3), the log2 fold change is 0.006.
Regarding SMARCE1 (UniProt Q969G3), the log2 fold change was 0.16.
To SRSF3 (UniProt P84103) belongs -0.544 (active).
Consider SMC5 (UniProt Q8IY18), for which the log2 fold change was -0.095.
To SNX1 (UniProt Q13596) belongs 0; to TARBP1 (UniProt Q13395), 0.081; to STX17 (UniProt P56962), -0.057.
As for SMARCAD1 isoform 2 (UniProt Q9H4L7), the figure is -0.056; as for TIMM10 (UniProt P62072), 0.005; as for SPCS2 (UniProt Q15005), -0.034.
To SMAP2 (UniProt Q8WU79) belongs -0.039; to TK1 (UniProt P04183), 0.028.
Regarding TIMM44 (UniProt O43615), the log2 fold change is -0.066.
As to TIMM29 (UniProt Q9BSF4), the log2 fold change is 0.069.
As for SRI (UniProt P30626), the figure is 0.001.
To SORT1 (UniProt Q99523) belongs -0.023; to SLC7A6 (UniProt Q92536), 0.008.

(Values after the supplement of paper PMC10849652.)
